# Source: PubChem BioAssay AID1477 (National Center for Advancing Translational Sciences (NCATS), 2009)
# Fewer than 10 of roughly 230,000 compounds were called active. About 3% were inconclusive and are not listed. The list is a sample of the results. Unmarked numbers belong to inactive results. Calls follow the shape of the dose curve; as a rule, active = well fitted curve in the direction sought with a large enough effect; inconclusive = small, poorly fitted or top-dose-only effect, or effect the other way, or another doubt; inactive = no such curve, though single readings can be large or run the other way.
# Biological target: Runt-related transcription factor 1 (Homo sapiens) + Core-binding factor subunit beta (Homo sapiens) (UniProt Q01196+Q13951)
# Experiment: qHTS Assay for Compounds Blocking the Interaction Between CBF-beta and RUNX1 for the Treatment of Acute Myeloid Leukemia; also: % of control where 0% means no effect
# Conditions: AlphaScreen CBFb-His/RUNX1-biotin binding, biochemical; series mostly up to 59.8 µM
# Source text: NIH Chemical Genomics Center [NCGC]
# NIH Molecular Libraries Probe Production centers Network [MLPCN]
# Assay Submitter (PI): Paul Liu
# Core Binding Factor (CBF) abnormalities are associated with 20-25% of all acute myeloid leukemias (AML), of which 5-10% are further sub classified as acute myelomonocytic leukemia with eosinophilia, also known as M4Eo in the FAB classification scheme. This subtype of leukemia is usually associated with chromosome 16 inversion (p13:q22). Chromosome 16 inversion results in formation of the fusion oncogene CBFB-MYH11, which encodes the fusion protein CBF-beta-SMMHC.
# It has been hypothesized that the interference of CBF-beta and RUNX1 binding could have therapeutic implications for patients with CBF mediated leukemias. We developed a CBF-beta and RUNX1 binding assay in AlphaScreenTM format and optimized it for high throughput screening to search for inhibitors. The goal of this project is to screen MLPCN's compound collection (MLSMR) for identifying the inhibitors of the interaction between CBF-beta and RUNX1 proteins as research probes. If these probes work well in the animal models, the ultimate goal of this project is to development a new drug treatment for this disease.
# This assay can not be used to assess how apparent inhibitors interfere with protein binding, and whether inhibitors specifically bind to either protein. Disruption of this protein-protein interaction, through any mechanism, is the intended target activity.
# NCGC Assay Protocol Summary:
# Step, Parameter, Description
# (1) Reagent, 3 uL CBFb-His/RUNX1-biotin mix incubated together for 20 minutes at room temperature (30 nM each)
# (2) Compound or control, 23 nL compound stock solution
# (3) Incubation, 15 minutes at Room temperature
# (4) Reagent, 1 uL 50 ng each of beads (Nickel beads and streptavidin beads)
# (5) Incubation, 90 minutes at Room temperature
# (6) Detection, Excitation=365 nm Emission=440 nm, Envision reader in AlphaScreenTM mode
# Keywords: MLSMR, MLPCN, NIH Roadmap, qHTS, NCGC, Core binding factor, CBF, CBF-beta, Acute myeloid leukemia
# Chain of Runt-related transcription factor 1 (Homo sapiens) + Core-binding factor subunit beta (Homo sapiens) (Q01196 whole entry, looked up): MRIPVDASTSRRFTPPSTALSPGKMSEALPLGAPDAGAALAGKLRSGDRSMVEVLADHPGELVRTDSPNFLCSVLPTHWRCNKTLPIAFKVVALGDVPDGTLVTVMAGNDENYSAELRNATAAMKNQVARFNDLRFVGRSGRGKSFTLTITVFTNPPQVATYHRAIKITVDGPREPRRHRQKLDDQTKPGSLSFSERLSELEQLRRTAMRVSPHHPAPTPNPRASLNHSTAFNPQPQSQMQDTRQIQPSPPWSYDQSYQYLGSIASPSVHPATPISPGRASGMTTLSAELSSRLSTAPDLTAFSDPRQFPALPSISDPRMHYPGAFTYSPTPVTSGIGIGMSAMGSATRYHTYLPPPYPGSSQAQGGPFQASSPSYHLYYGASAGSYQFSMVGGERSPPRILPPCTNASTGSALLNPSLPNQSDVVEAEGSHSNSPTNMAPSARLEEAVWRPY
# Chain of Runt-related transcription factor 1 (Homo sapiens) + Core-binding factor subunit beta (Homo sapiens) (Q13951 whole entry, looked up): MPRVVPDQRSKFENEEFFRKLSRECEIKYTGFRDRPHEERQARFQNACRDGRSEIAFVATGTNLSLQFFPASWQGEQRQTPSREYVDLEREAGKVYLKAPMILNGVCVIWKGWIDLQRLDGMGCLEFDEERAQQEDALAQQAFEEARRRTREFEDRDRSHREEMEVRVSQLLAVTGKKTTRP
row,Compound,"activity, negative = inhibition"
1,O=C(c1ccccc1)c1cc(-c2ccccn2)c(N2CCOCC2)s1,inactive
2,CC1CN(c2nc(Nc3ccccc3)nc(N)c2[N+](=O)[O-])CC(C)O1 (stereo not drawn),inactive
3,OCCC#Cc1ccc(CN2CCN(Cc3ccsc3)C(CCO)C2)cc1 (stereo not drawn),inactive
4,O=C(O)c1ccc(/C=C2/SC(=S)N(c3cccc(C(F)(F)F)c3)C2=O)cc1,inactive
5,COc1ccc2nc(NC(=O)NC3CCCCC3)sc2c1,inactive
6,COc1ccc(Br)cc1C1C2C=CCC(C)C2C(=O)N1Cc1ccccc1 (stereo not drawn),inactive
7,COc1cc(C(=O)NCc2nnc(SCC(=O)Nc3nc4ccc(C)cc4s3)o2)cc(OC)c1OC,inactive
8,COCc1cc(=O)[nH]c(-c2ccc(C(F)(F)F)cc2)n1,inactive
9,COc1ccc(N2C(=O)/C(=C\c3ccco3)N=C2SCC(N)=O)cc1Cl,inactive
10,COc1ccc(Cl)cc1NC(=O)NC(C)C(C)(C)C (stereo not drawn),inactive
11,CC(C)=CCC[C@]1(C)[C@@H](CC=C(C)C)C[C@@]2(CC=C(C)C)C(=O)[C@]1(C(=O)C(C)C)C(=O)C(CC=C(C)C)=C2O,inactive
12,COc1ccc(/C=C/C(=O)Nc2ccc(C)cc2)cc1S(=O)(=O)N1CCOCC1,inactive
13,Cc1ccc(CNC(=O)C2(C(F)(F)F)C/C(=C\CCO)CCCO2)o1 (stereo not drawn),inactive
14,C[C@H]1CCC[C@@]2(C)CCCC[C@]12O,inactive
15,Oc1ccc(-c2c(-c3ccccc3)nn3c(C(F)(F)F)cc(C(F)(F)F)nc23)cc1,inactive
16,COc1ccc2oc(-c3cccc(NC(=O)CSc4ccc(Cl)cc4)c3)nc2c1,inactive
17,CC[C@H](C)[C@@H](NC(=O)O[C@@H]1C(=O)c2cc(OC)ccc2O[C@H]1c1cccc(OC)c1)C(=O)OC,inactive
18,COc1ccc(C2/C=C\CN(C(=O)c3ccc(C)cc3)C(Cc3ccccc3)C(=O)N2Cc2ccc(F)cc2)cc1 (stereo not drawn),inactive
19,H-EHIPA-OH,inactive
20,COC(=O)C(CC(C)C)NS(=O)(=O)c1cc(Br)ccc1Br (stereo not drawn),inactive
21,Cc1ccc(C(=O)N/N=C\c2cc(Br)c(Br)o2)cn1,inactive

row,Compound,"activity, negative = inhibition"
1,COc1ccc(C2/C=C\CN(CC(C)C)CC(=O)N2Cc2ccc(F)cc2)cc1 (stereo not drawn),inactive
2,COc1ccc(C(=O)CSc2nnc(NC(=O)C3CC(=O)N(c4cccc(OC)c4)C3)s2)cc1 (stereo not drawn),inactive
3,COc1ccc(/C=N/NC(=O)Cn2cc(C(F)(F)F)ccc2=O)cc1,inactive
4,COC(=O)c1c(NC(=O)CN(c2ccc(C)c(C)c2)S(C)(=O)=O)sc2c1CCCC2,inactive
5,COc1ccc(C(CCN2CCOCC2)c2c(OC)cc(OC)c3c2OC(=O)CC3c2ccc(OC)cc2)cc1 (stereo not drawn),inactive
6,COC(=O)c1nc2n(n1)C(c1ccc([N+](=O)[O-])cc1)C(C(=O)Nc1ccc(Cl)cc1)=C(C)N2 (stereo not drawn),inactive
7,O=C(COC(=O)c1ccc(S(=O)(=O)Nc2ccccc2)cc1)NCC1CCCO1 (stereo not drawn),inactive
8,C=C1CCN(Cc2ccc(OC)cc2)S(=O)(=O)c2ccccc21,inactive
9,CC(C)C(NS(=O)(=O)c1ccc(-c2ccc(Br)cc2)cc1)C(=O)O (stereo not drawn),inactive
10,CCCC(O)(CCC)C(=O)NN(C(=O)CCl)c1cccc(C)c1,inactive
11,COc1ccc(C(=O)Nc2ccc(-n3nncc3C(C)(C)C)cc2)cc1,inactive
12,C=CCOC(=O)C(=C)C,inactive
13,NCCCCC(N)C(=O)O (stereo not drawn),inactive
14,O=C(Cn1c(COc2ccccc2)nc2ccccc21)Nc1cc(Cl)c(Cl)cc1Cl,inactive
15,C/C(=N\NC(=O)CNC(=O)C(c1ccccc1)c1ccccc1)c1ccc(C)cc1,inactive
16,COc1ccc(C(=O)NC2CCN(C(=S)NCCc3ccccc3)CC2)cc1,inactive
17,O=C(Nc1cc(C(F)(F)F)ccc1Cl)c1cc2nc3c(c(C(F)(F)F)n2n1)CCCC3,inactive
18,Cc1cc(OCCCCOc2ccc(C#N)cc2)ccc1[N+](=O)[O-],inactive
19,Cc1cc2c(cc1C)N(Cc1ccccc1)C1=NCCCN12,inactive
20,CCCc1cc(=O)[nH]c(SCC(=O)N2CCN(S(=O)(=O)c3ccc(C)cc3C)CC2)n1,inactive
21,CCOC(=O)c1nn(-c2cccc(C)c2)cc1C(=O)c1ccccc1,inactive

row,Compound,"activity, negative = inhibition"
1,COc1ccc(-c2nc3c(c4c2C[C@H](c2ccccc2)OC4)CN(C(=O)c2ccco2)CC3)c(C)c1,5.84% [at 13.1 µM]
2,COc1ccc(-c2ccc(OC(=O)NC3CCS(=O)(=O)C3)cc2)cc1 (stereo not drawn),inactive
3,COc1ccccc1/C=C/CN1CCC(CO)(Cc2ccccc2)CC1,inactive
4,CC(=O)c1c(O)cc2n(c1=O)-c1ccc(Cl)cc1C2(C)C,inactive
5,C/C(=C\c1ccccc1)C1NC(=O)c2c(sc3c2CCCC3)N1 (stereo not drawn),inactive
6,Cc1ccc(-n2cc(CN(C)Cc3nccn3C)c(-c3cccc(C)c3)n2)cc1,inactive
7,CC(/C=C/c1ccco1)=N/NC(=O)C1COc2ccccc2O1 (stereo not drawn),inactive
8,CCOc1cccc2c1OC1(CCCCC1)N1N=C(c3cccnc3)CC21 (stereo not drawn),inactive
9,OCCNCCOc1ccc(Cl)c(Cl)c1,inactive
10,Cc1c(CCO)c(=O)[nH]n1C(=O)c1c(F)cccc1F,inactive
11,O=C1C[C@@H](c2ccc3ccccc3c2)N1S(=O)(=O)c1ccccc1[N+](=O)[O-],inactive
12,CCOC(=O)Cn1c(=O)sc2cccc(Cl)c21,inactive
13,O=C(CC1C(=O)NCCN1Cc1ccc(-c2ccccc2)cc1)NCC1CCOCC1 (stereo not drawn),inactive
14,CCO[C@H]1OC(C(=O)Nc2ccccc2)=C[C@@H](C2CC2)[C@@H]1CCCO,inactive
15,Cc1ccc2nc(-c3cccnc3)c(NC3CCCC3)n2c1,inactive
16,CCCCC/C=C\C/C=C\C/C=C\CCCCCCC(N)=O,inactive
17,Cc1ccc(C2=NN(C(=O)COc3ncnc4ccccc34)C(c3ccco3)C2)cc1 (stereo not drawn),inactive
18,O=C(Cc1ccc(S(=O)(=O)N2CCCC2)s1)NC1CCCCCC1,inactive
19,O=C(Nc1ccc(-c2csc(Nc3cccc(C(F)(F)F)c3)n2)cc1)c1cccc(C(F)(F)F)c1,inactive
20,CC[C@H](C)[C@H](NC(=O)[C@H](Cc1ccc(O)cc1)NC(=O)[C@@H](NC(=O)[C@H](CCCN=C(N)N)NC(=O)[C@@H](N)CC(=O)O)C(C)C)C(=O)N[C@@H](Cc1cnc[nH]1)C(=O)N1CCC[C@H]1C(=O)N[C@@H](Cc1ccccc1)C(=O)O,inactive
21,COc1ccc(CCn2c(NN=C3CCCC3)nc3c2c(=O)[nH]c(=O)n3C)cc1,inactive
